Data on seven molecules can be found in PubChem BioAssay (EPA / NIEHS).

Usually AC50 stands for the midpoint of the concentration-response curve, whichever way the signal moves.

Assay [1] deals with Bile acid receptor (Homo sapiens) (UniProt Q96RI1). As to the kind of experiment: ATG_IR1_CIS: Attagene CIS-FACTORIAL HepG2 Assay for human Nuclear Receptor Subfamily 1 Group H Member 4 (NR1H4), IR1 submotif (AID 2282946). Conditions: IR1 reporter transcription, actives raise or lower the signal. The essentials:
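HepG2 cells transiently transfected with multiplexed cis-element reporter units read endogenous transcription factor activity. After 24 h compound exposure, reporter mRNA was quantified by RT-PCR, fluorescent labelling, HpaI digestion and capillary electrophoresis; bidirectional fitting versus DMSO baseline.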

Assay [2] can be described thus: ATG_GRE_CIS: Attagene CIS-FACTORIAL HepG2 Assay for human Glucocorticoid Response Elements (GRE) (AID 2282947). Conditions: HepG2 GRE cis-reporter, Attagene multiplex mRNA; actives raise or lower the signal. An outline of the steps:
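Reporter transcripts read by RT-PCR with capillary electrophoresis fluorescence after a 24 h chemical exposure of HepG2 cells transiently transfected with multiple cis-element reporter units. Gain or loss fitted against DMSO.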

The nature of assay [3]: ATG_ISRE_CIS: Attagene CIS-FACTORIAL HepG2 Assay for human Interferon Regulatory Factor 1 (IRF1) binding to an Interferon-Stimulated Response Element (ISRE) (AID 2282948). Conditions: HepG2 ISRE cis-reporter (Attagene), mRNA transcription readout; actives raise or lower the signal. The essentials: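 Multiplexed mRNA reporter readout in human liver HepG2 cells: cis-element-driven reporters transfected, compound added for 24 h, transcripts amplified, fluorescently labelled and sized by capillary electrophoresis; curve fitting bidirectional against DMSO.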

The nature of assay [4]: ATG_M_32_CIS: Attagene CIS-FACTORIAL HepG2 Assay for M32 Transcription Factor (Internal Marker) (AID 2282949).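 Also: background control marker of the multiplexed CIS panel rather than a real target.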 The conditions noted are these: HepG2 Attagene cis-factorial M32 reporter, mRNA; actives raise or lower the signal. The essentials: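 HepG2 human liver cells transiently transfected with cis-promoter-driven multiple reporter transcription units, dosed 24 h. Reporter mRNA quantified by RT-PCR, FAM-labelled primer extension, HpaI digest and capillary electrophoresis; bidirectional fit versus DMSO baseline.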

Assay [5] is described as follows: ATG_M_06_CIS: Attagene CIS-FACTORIAL HepG2 Assay for M06 Transcription Factor (Internal Marker) (AID 2282950). Conditions: HepG2 Attagene CIS-FACTORIAL M06 internal marker reporter; actives raise or lower the signal. The essentials:
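One of many multiplexed endpoints: HepG2 reporter mRNA after 24 h dosing, detected by RT-PCR and capillary electrophoresis fluorescence; gain or loss of signal analysed against DMSO.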

For assay [6], the target named is Hypoxia-inducible factor 1-alpha (Homo sapiens) (UniProt Q16665). As to the kind of experiment: ATG_HIF1a_CIS: Attagene CIS-FACTORIAL HepG2 Assay for human Hypoxia Inducible Factor 1 (HIF1A) (AID 2282951). The conditions noted are these: HepG2 Attagene cis-factorial HIF1a reporter transcription; actives raise or lower the signal. An outline of the steps:
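Cis-element reporter constructs were transiently transfected into HepG2 cells, which were treated for 24 h; reporter RNA was reverse-transcribed, amplified, labelled and resolved by capillary electrophoresis.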

The target in assay [7] is Hepatocyte nuclear factor 6 (Homo sapiens) (UniProt Q9UBC0). As to the kind of experiment: ATG_HNF6_CIS: Attagene CIS-FACTORIAL HepG2 Assay for human Hepatocyte Nuclear Factor 6 (HNF6) (AID 2282952). Conditions: HepG2 Attagene cis-factorial HNF6 reporter transcription; actives raise or lower the signal. The essentials: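 Endogenous factor activity read in transiently transfected HepG2 via promoter-regulated reporter transcripts. RNA harvested 24 h post-dosing, reverse-transcribed, PCR-amplified, FAM-labelled, HpaI-digested and resolved by capillary electrophoresis; fitted in both directions against DMSO.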
Sequence of Hepatocyte nuclear factor 6 (Homo sapiens) (Q9UBC0 whole entry, looked up): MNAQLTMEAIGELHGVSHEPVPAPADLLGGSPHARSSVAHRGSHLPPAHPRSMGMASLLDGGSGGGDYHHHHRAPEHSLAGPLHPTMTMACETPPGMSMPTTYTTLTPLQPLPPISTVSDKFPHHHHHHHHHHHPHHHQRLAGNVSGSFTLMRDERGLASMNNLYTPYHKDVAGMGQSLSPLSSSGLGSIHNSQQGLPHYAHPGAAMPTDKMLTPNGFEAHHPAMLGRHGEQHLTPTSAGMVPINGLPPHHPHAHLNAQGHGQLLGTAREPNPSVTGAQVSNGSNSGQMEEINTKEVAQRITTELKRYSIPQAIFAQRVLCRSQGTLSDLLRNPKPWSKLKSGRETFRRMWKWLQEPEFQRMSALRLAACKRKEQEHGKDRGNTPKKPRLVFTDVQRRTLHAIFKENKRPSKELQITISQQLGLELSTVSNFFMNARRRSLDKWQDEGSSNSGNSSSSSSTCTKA

Assay [8] deals with Heat shock factor protein 1 (Homo sapiens) (UniProt Q00613). As to the kind of experiment: ATG_HSE_CIS: Attagene CIS-FACTORIAL HepG2 Assay for human Heat Shock Transcription Factor 1 (HSE) (AID 2282953). Conditions: HepG2 HSE cis-reporter, Attagene RNA transcription; actives raise or lower the signal. The essentials:
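Using HepG2 with transfected cis-driven reporter constructs, compound effects on endogenous factor activity are scored as reporter mRNA change at 24 h. Detection: RT-PCR, HpaI digestion, capillary electrophoresis; bidirectional fitting to DMSO.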

Assay [9] in a line: ATG_MRE_CIS: Attagene CIS-FACTORIAL HepG2 Assay for human Metal Responsive Element (MRE) (AID 2282954). Conditions: HepG2 MRE cis-reporter transcription, Attagene multiplex; actives raise or lower the signal. An outline of the steps:
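Endogenous MRE-dependent transcription read as reporter mRNA in transiently transfected human HepG2 cells at 24 h. RNA reverse-transcribed, PCR-amplified, labelled and resolved by capillary electrophoresis; gain or loss relative to DMSO.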

Assay [10] concerns the target Paired box protein Pax-6 (Homo sapiens) (UniProt P26367). As to the kind of experiment: ATG_Pax6_CIS: Attagene CIS-FACTORIAL HepG2 Assay for human Paired Box 6 (PAX6) (AID 2282956). The conditions noted are these: HepG2 CIS-FACTORIAL PAX6 reporter transcription, RNA readout; actives raise or lower the signal. An outline of the steps: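 Fluorescent RT-PCR products separated by capillary electrophoresis report PAX6-linked promoter mRNA in HepG2 cells 24 h post-dose. Curves fitted bidirectionally, DMSO as negative control.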

A short description of assay [11]: ATG_PXRE_CIS: Attagene CIS-FACTORIAL HepG2 Assay for human Pregnane X Receptor Element (PXRE) (AID 2282957). Conditions: HepG2 Attagene CIS-FACTORIAL PXRE reporter, mRNA; actives raise or lower the signal. The essentials:
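Reporter transcripts under endogenous PXR-responsive cis-regulation quantified from total RNA of transfected HepG2 cells 24 h post-dosing, via RT-PCR with fluorescent primer extension and capillary electrophoresis. Gain or loss of signal fitted against DMSO baseline.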

The nature of assay [12]: ATG_RORE_CIS: Attagene CIS-FACTORIAL HepG2 Assay for human RAR-related Orphan Receptor Element (RORE) (AID 2282959). Conditions: HepG2 Attagene cis-factorial RORE reporter, mRNA; actives raise or lower the signal. The essentials: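 Transfect HepG2 with MRTUs; treat 24 h; extract RNA; RT with oligo(dT); PCR with reporter-specific primers; 6-FAM primer extension; HpaI digest 2 h at 37 C; capillary electrophoresis. Fit vs DMSO, bidirectional.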

The nature of assay [13]: ATG_Sox_CIS: Attagene CIS-FACTORIAL HepG2 Assay for human SRY-box transcription factor (SOX) (AID 2282960). The conditions noted are these: HepG2 Attagene cis-factorial SOX reporter, mRNA; actives raise or lower the signal. An outline of the steps: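 Fluorescence-labelled cDNA fragments from reporter transcripts, sized by CE, give the signal. Cells: HepG2, transiently transfected with cis-regulated reporter units. Exposure 24 h; DMSO negative control; bidirectional curve fitting.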

Assay [14] deals with Transcription factor Sp1 (Homo sapiens) (UniProt P08047). As to the kind of experiment: ATG_Sp1_CIS: Attagene CIS-FACTORIAL HepG2 Assay for human Specificity Protein 1 (Sp1) (AID 2282961). Conditions: HepG2 Sp1 cis-reporter transcription, actives raise or lower the signal. An outline of the steps: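 Chemicals are dosed onto HepG2 cells transfected with multiple cis-promoter reporter constructs, and after 24 h reporter RNA is reverse-transcribed, PCR-amplified and resolved by capillary electrophoresis for fluorescence quantitation; activity is scored up or down against DMSO.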
Sequence of Transcription factor Sp1 (Homo sapiens) (P08047 whole entry, looked up): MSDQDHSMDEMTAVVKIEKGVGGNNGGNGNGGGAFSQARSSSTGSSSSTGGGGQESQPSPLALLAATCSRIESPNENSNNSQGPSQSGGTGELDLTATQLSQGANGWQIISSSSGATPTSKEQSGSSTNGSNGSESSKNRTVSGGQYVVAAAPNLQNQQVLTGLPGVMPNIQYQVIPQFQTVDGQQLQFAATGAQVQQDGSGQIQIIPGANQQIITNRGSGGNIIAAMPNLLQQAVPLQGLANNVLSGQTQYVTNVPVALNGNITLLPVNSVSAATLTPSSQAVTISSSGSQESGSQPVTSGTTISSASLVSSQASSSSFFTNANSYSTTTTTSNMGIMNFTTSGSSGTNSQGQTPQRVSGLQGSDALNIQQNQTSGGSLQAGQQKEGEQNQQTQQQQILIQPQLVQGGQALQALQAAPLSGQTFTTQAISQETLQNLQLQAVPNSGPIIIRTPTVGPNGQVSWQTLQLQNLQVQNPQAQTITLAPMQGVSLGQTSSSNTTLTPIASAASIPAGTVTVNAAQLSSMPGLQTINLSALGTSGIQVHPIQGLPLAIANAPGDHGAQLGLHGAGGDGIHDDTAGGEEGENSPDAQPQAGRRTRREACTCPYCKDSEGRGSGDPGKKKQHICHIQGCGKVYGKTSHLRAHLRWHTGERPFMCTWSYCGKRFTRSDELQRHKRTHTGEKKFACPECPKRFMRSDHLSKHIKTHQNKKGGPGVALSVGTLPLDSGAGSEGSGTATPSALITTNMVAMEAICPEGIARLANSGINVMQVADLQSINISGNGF

Assay [15] in a line: ATG_SREBP_CIS: Attagene CIS-FACTORIAL HepG2 Assay for human Sterol Regulatory Element Binding (SREBP) (AID 2282962). The conditions noted are these: HepG2 Attagene cis-factorial SREBP reporter, mRNA; actives raise or lower the signal. An outline of the steps:
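Endogenous factor activity is measured in HepG2 through multiplexed reporter units under cis-element control. Following a 24 h incubation, reporter transcripts are reverse-transcribed, PCR-amplified and sized by capillary electrophoresis; activity is fitted in both directions relative to DMSO.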

In assay [16] the target is Signal transducer and activator of transcription 3 (Homo sapiens) (UniProt P40763). As to the kind of experiment: ATG_STAT3_CIS: Attagene CIS-FACTORIAL HepG2 Assay for human Signal Transducer and Activator of Transcription 3 (STAT3) (AID 2282963). Conditions: HepG2, Attagene cis-factorial STAT3 reporter transcription; actives raise or lower the signal. An outline of the steps:
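Readout is reporter transcript quantified by RT-PCR and capillary electrophoresis, with 6-FAM primer extension and HpaI digestion. Total RNA is taken 24 h after dosing transiently transfected HepG2 carrying cis-regulated reporter units. Bidirectional fit against DMSO.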

Assay [17] in a line: ATG_TA_CIS: Attagene CIS-FACTORIAL HepG2 Assay for human TA Basal Promoter (AID 2282964). The conditions noted are these: HepG2 Attagene CIS-factorial TA basal promoter reporter; actives raise or lower the signal. An outline of the steps:
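Transient MRTU transfection of HepG2 preceded 24 h compound exposure. Reporter mRNA levels were then read by RT-PCR with capillary electrophoresis, and this background-control endpoint was fitted bidirectionally to DMSO.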

Assay [18] can be described thus: ATG_TCF_b_cat_CIS: Attagene CIS-FACTORIAL HepG2 Assay for human T-Cell-Factor with beta-catenin (TCF/b-cat) (AID 2282965). The conditions noted are these: HepG2 TCF/beta-catenin cis-reporter transcription, actives raise or lower the signal. The essentials:
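Endogenous transcription factor activity is captured through cis-promoter reporter constructs transiently introduced into human HepG2 liver cells. Induced reporter mRNA is measured after 24 h and fitted bidirectionally relative to DMSO.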

Assay [19] is described as follows: ATG_PBREM_CIS: Attagene CIS-FACTORIAL HepG2 Assay for human Phenobarbital-responsive Enhancer Module (PBREM) (AID 2282955). Conditions: HepG2 PBREM cis-reporter, Attagene multiplexed transcription; actives raise or lower the signal. An outline of the steps: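 Multiplexed cis-reporter readout in human hepatoma HepG2 cells; PBREM-regulated transcript quantified after 24 h exposure by fluorescent RT-PCR fragment analysis. Signal changes up or down fitted relative to DMSO.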

The nature of assay [20]: ATG_PPRE_CIS: Attagene CIS-FACTORIAL HepG2 Assay for human Peroxisome Proliferator-activated Response Element (PPRE) (AID 2282958). Conditions: HepG2 PPRE cis-element reporter, Attagene transcription factor profiling; actives raise or lower the signal. An outline of the steps: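 DMSO served as negative control and baseline for bidirectional curve fitting. Signal came from PPRE-regulated reporter mRNA in HepG2 cells, measured 24 h post-dosing by RT-PCR, 6-FAM primer extension and capillary electrophoresis.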

The source made the active and inactive calls. The calls were made as follows: active = hit-call score of the fitted dose curve at least 0.9, where 1 is the maximum; inactive = score below 0.9.

Sequence of Signal transducer and activator of transcription 3 (Homo sapiens) (P40763 whole entry, looked up): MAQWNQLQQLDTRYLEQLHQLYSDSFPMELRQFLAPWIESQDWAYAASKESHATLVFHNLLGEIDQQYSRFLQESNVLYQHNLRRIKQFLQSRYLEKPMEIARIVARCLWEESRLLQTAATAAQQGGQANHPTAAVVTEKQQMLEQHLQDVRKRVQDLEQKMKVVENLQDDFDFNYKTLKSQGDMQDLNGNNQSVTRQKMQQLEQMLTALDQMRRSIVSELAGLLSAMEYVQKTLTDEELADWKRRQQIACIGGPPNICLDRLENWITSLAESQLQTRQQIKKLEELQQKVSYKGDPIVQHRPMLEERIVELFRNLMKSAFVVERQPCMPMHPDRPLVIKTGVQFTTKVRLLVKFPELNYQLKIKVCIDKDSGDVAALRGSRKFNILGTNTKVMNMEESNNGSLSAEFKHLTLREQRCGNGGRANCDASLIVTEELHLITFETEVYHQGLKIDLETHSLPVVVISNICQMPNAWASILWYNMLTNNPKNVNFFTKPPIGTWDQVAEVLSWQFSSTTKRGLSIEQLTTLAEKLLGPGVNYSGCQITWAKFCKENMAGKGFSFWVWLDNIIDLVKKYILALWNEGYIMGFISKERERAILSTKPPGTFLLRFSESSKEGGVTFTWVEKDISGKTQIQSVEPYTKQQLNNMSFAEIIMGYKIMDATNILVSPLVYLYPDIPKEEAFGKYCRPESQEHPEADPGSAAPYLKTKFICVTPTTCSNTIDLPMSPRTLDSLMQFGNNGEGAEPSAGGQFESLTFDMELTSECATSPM
Sequence of Heat shock factor protein 1 (Homo sapiens) (Q00613 whole entry, looked up): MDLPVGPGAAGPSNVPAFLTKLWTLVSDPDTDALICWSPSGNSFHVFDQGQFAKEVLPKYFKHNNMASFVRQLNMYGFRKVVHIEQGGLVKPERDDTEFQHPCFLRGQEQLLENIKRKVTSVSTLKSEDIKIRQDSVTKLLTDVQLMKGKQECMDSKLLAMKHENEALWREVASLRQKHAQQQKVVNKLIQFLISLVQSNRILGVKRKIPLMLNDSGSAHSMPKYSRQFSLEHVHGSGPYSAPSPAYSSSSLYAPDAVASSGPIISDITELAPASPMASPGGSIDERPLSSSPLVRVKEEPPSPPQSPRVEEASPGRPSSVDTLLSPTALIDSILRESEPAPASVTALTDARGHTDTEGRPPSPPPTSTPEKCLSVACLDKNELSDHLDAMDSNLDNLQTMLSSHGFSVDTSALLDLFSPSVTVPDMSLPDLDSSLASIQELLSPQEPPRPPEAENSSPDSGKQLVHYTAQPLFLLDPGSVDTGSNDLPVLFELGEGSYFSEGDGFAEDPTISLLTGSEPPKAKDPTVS
Sequence of Bile acid receptor (Homo sapiens) (Q96RI1 whole entry, looked up): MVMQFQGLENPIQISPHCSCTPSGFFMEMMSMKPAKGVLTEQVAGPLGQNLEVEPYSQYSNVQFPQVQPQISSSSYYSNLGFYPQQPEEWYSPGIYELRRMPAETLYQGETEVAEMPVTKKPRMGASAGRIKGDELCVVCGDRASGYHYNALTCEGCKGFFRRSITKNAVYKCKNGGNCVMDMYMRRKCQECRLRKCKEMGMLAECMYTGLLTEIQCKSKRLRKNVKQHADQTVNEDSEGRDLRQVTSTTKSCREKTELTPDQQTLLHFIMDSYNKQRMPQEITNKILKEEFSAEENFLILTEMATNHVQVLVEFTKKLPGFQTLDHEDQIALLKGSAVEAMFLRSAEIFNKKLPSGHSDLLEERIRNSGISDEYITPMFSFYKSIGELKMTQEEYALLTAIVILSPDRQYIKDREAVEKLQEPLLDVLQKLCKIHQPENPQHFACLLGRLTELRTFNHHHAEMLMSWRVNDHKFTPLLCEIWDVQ
Sequence of Paired box protein Pax-6 (Homo sapiens) (P26367 whole entry, looked up): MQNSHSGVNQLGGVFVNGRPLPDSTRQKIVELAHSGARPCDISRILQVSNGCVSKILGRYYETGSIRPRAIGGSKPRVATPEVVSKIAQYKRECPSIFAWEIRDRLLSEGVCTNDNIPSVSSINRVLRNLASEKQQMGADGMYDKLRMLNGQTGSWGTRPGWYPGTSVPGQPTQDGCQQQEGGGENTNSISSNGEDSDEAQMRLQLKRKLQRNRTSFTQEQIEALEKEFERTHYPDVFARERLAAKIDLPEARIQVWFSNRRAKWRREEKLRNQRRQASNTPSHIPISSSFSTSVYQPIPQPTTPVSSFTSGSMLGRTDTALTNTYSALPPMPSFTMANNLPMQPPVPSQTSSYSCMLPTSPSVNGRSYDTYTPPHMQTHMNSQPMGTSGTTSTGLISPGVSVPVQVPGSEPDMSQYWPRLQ
Sequence of Hypoxia-inducible factor 1-alpha (Homo sapiens) (Q16665 whole entry, looked up): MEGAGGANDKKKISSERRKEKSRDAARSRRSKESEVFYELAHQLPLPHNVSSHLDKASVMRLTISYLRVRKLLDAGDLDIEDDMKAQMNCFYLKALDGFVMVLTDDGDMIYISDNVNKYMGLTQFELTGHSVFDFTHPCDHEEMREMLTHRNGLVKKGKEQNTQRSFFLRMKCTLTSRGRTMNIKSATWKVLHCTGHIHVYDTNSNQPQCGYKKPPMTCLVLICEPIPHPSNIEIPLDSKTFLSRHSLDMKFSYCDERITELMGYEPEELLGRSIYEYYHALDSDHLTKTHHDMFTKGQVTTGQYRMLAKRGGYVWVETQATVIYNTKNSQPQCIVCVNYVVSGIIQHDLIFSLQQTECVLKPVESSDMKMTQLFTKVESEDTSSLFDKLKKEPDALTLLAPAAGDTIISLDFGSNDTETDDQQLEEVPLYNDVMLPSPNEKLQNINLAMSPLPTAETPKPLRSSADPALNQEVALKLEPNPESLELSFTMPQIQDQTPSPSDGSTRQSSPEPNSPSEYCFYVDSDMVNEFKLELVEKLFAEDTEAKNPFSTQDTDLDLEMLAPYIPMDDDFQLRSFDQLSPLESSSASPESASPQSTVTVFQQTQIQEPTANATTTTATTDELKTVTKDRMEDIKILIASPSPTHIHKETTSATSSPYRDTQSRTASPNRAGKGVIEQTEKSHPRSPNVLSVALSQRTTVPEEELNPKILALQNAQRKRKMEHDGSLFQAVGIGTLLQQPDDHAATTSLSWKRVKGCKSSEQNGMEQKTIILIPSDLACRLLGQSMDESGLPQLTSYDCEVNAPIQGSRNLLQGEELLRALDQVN

As for `CCCCCCCCN1CCCC1=O`, the call in assay [1], in assay [2], in [3], in [4], in [5] and in [7] was inactive. In addition, the molecule was called inactive in [8], in [9], in [12], in assay [13], in assay [14] and in assay [15]. Further, the molecule was classed as inactive in assay [17] and in assay [18]. In addition, the AC50 in assay [6] is 147 µM (active); in assay [10] it was 144 µM (active); in assay [11], 26.2 µM (active); in assay [16], 168 µM (active).
Regarding `CC=CC=CCOC(=O)C(C)C`, the call in assay [1], in assay [2], in assay [4], in [5], in [6] and in assay [7] was inactive. Also, the result in assay [8], in [9], in [19], in assay [10], in assay [12] and in assay [13] was inactive. The call in assay [14], in assay [15], in assay [16], in assay [17] and in assay [18] was inactive. Further, the AC50 in assay [3] is 100 µM (active); in [11], 25 µM (active).
`O=P(O)(O)O`: the molecule was classed as inactive in assay [1], in assay [2], in assay [3], in [4], in assay [5] and in assay [6]. Further, the molecule was classed as inactive in assay [7], in assay [8], in [9], in [11], in [12] and in assay [13]. Besides, the outcome in assay [14], in assay [15], in [16] and in assay [18] was inactive.
Turning to `CCCCC(CC)C(=O)OC(C)C` (stereo not drawn), the molecule was classed as inactive in assay [1], in assay [2], in assay [3], in assay [4], in assay [5] and in assay [6]. Also, the result in assay [7], in [8], in assay [9], in assay [10], in assay [11] and in assay [12] was inactive. The molecule was classed as inactive in assay [13], in assay [14], in [15], in [16], in [17] and in assay [18].
For the molecule `FC(F)(F)COCC(F)(F)F`, the result in [1], in assay [2], in assay [3], in assay [4], in assay [5] and in assay [6] was inactive. In addition, the molecule was classed as inactive in assay [7], in [8], in [9], in assay [11], in [20] and in assay [12]. The result in assay [13], in assay [14], in assay [15], in assay [16], in [17] and in assay [18] was inactive.
`CC(C)C[C@H](NC(=O)OCC1c2ccccc2-c2ccccc21)C(=O)O`: the outcome in assay [1], in [2], in [3], in [4], in assay [5] and in [6] was inactive. Moreover, the outcome in [7], in assay [8], in assay [9], in assay [10], in assay [12] and in assay [13] was inactive. In addition, the molecule was called inactive in assay [14], in assay [16], in [17] and in assay [18]. Also, the AC50 in assay [11] is 28.2 µM (active); in assay [20] it was 14.7 µM (active); in assay [15] it was 69.1 µM (active).
For `O=C(O)CNc1ccccc1`, the result in assay [1], in [2], in assay [3], in assay [5], in assay [6] and in assay [7] was inactive. The call in [8], in [9], in assay [19], in [10], in assay [20] and in assay [12] was inactive. Besides, the outcome in assay [13], in assay [14], in assay [15], in assay [16], in assay [17] and in [18] was inactive. Moreover, the AC50 in assay [4] is 165 µM (active); in assay [11], 19.2 µM (active).
